Laboratory results from PubChem BioAssay AID652105 (National Center for Advancing Translational Sciences (NCATS), 2013).
The campaign covered roughly 330,000 compounds. About 4,100 (1.2%) were called active. Another 2% or so got no clear call; they are omitted. The sample as a whole holds a higher share of actives than the screen did. Unmarked numbers belong to inactive results. The calls were made as follows: active = max response of -50% or lower; inconclusive = between -30% and -50%; inactive = -30% or higher.

Molecular target: Phosphatidylinositol 5-phosphate 4-kinase type-2 alpha (Homo sapiens) (UniProt P48426)
Experiment: qHTS for Inhibitors of phosphatidylinositol 5-phosphate 4-kinase (PI5P4K); also: value at the top dose of about 77 µM
Conditions: PI5P4Kalpha enzyme, ADP-Glo luminescence, 60 min; hits give low values
Summary of the method: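 qHTS, 1536-well: enzyme/substrate mix, compound by pin tool, 5 microM ATP final; RT 60 min; ADP-Glo reagents 1 (45 min) then 2 (30 min); luminescence.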
% is scaled to controls: 0 for no effect and ±100 for the full control effect.

Phosphatidylinositol 5-phosphate 4-kinase type-2 alpha (Homo sapiens), sequence (P48426 whole entry, looked up): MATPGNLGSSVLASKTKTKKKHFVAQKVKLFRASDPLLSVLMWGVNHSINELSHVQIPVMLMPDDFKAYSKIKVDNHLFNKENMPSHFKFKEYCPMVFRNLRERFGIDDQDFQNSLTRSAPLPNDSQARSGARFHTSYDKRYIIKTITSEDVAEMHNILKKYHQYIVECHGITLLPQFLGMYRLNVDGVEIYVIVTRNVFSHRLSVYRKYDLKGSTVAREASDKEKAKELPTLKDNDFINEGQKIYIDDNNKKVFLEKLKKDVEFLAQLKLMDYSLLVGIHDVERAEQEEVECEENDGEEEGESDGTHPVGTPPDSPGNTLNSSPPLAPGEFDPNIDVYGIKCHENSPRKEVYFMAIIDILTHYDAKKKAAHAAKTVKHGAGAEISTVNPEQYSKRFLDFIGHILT

Compound	max response
COc1ccc(C(=O)N2CCCCC2c2cc(C(=O)Nc3ccc(F)c(Cl)c3)no2)cc1 (stereo unspecified)	-6.25%
C=CCOc1cccc(C2C(C(=O)c3ccc(C)o3)=C(O)C(=O)N2CCN2CCOCC2)c1 (stereo unspecified)	2.35%
CC1(C(=O)NS(=O)(=O)c2cccc(F)c2)CCN1C(=O)Cc1ccc(Cl)cc1Cl (stereo unspecified)	-3.09%
CN(C(=O)CN1CCN(c2cc(-c3ccc(OCc4ccccc4)cc3)ncn2)CC1)c1ccccc1	-25%
COc1ccc2[nH]cc(CCN3C(=O)c4ccc(C(=O)O)cc4C3=O)c2c1	-70.3% (active)
COc1cc2cc(C(=O)N/N=C/c3cccc(OC)c3OC)[nH]c2cc1OC	0.853%
O=c1c2ccccc2oc2nc(C3CCCCC3)n(Cc3ccco3)c(=O)c12	0.643%
O=C1c2ccccc2C(c2nc3ccccc3[nH]2)N1c1ccccc1 (stereo unspecified)	-0.58%
O=C(O)c1ccccc1N=N/C(=N/Nc1cc(S(=O)(=O)O)ccc1O)c1ccccc1	-101% (active)
CNc1cc(-c2c(OC)cccc2OC)ncn1	3.83%
Cc1cc(O)c(Sc2ccccc2)c(=O)o1	5.88%
CCc1nc2ccc(C(=O)Nc3ccc(OC)c(OC)c3)cn2c1N(C)C(=O)c1cccc(OC)c1	3.96%
CCc1nc2c(OCCOc3ccccc3)cccn2c1N(C)C(=O)c1cccs1	-2.92%
CC(=O)Nc1cc(-c2ccc(N3CCN(C)CC3)cc2)cn2c(-c3ccc(F)cc3)cnc12	-9.82%
COc1ccccc1CNC(=O)c1cc(-c2cc(Cl)ccc2C)n[nH]1	-0.482%
FC(F)(F)c1cccc(-c2nc3ccccc3n2C(c2ccccc2)c2nc3ccccc3[nH]2)c1 (stereo unspecified)	-4.13%
COc1cc(N2C(=O)CSC2=S)cc(OC)c1OC	0.509%
NC(=O)CCN1CCN(S(=O)(=O)/C=C/c2ccccc2)CC1	0.132%
CCC(c1nc2ccccc2[nH]1)n1c(=O)c(-c2cccs2)nc2ccccc21 (stereo unspecified)	1.88%
Fc1ccc(COc2cccc(-c3n[nH]c(=S)o3)c2)cc1	-51.9% (active)
O=S1(=O)C[C@@H](N2CCN(CCO)CC2)[C@H](COCc2ccccc2)N1	-1.64%
Cc1nn(C)cc1/C=C1\CCC/C(=C\c2cn(C)nc2C)C1=O	-2.16%

Compound	max response
COc1ccc(CCNC(=O)CN(c2ccccc2)S(=O)(=O)c2ccccc2)cc1	-3.29%
CCS(=O)(=O)c1cc([N+](=O)[O-])c(Sc2ccccc2N)s1	-65.8% (active)
COc1cccc(C(=O)Nc2nc3ccc(S(C)(=O)=O)cc3s2)c1	-58.6% (active)
CCOC(=O)c1ccc(COC(=O)c2cc(=O)[nH]c3ccccc23)o1	0.0752%
C[C@H]1CN([C@@H](C)CO)C(=O)c2cc(Br)cnc2O[C@H]1CN(C)S(=O)(=O)c1cccs1	6.03%
CCOC(=O)c1sc(=S)n2c1[nH]c(=O)c1ccc(C(=O)OC)cc12	-52.6% (active)
CC(=O)c1c(C)[nH]c(C(=O)OCC(=O)Nc2sc3c(c2C#N)CCCC3)c1C	-6.62%
Cc1ccc(C(C[N+](=O)[O-])c2c(C)cc3ccccn23)cc1 (stereo unspecified)	3.11%
CN1C(=O)/C(=C/c2ccco2)SC1=Nc1cccc(C(=O)O)c1	-16.9%
O=C(Nc1ccccc1)c1ccccc1Br	2.77%
COc1ccc(CCCc2nnc(SCc3nc4ccccc4c(=O)[nH]3)n2C)cc1	-92.1% (active)
Cc1nc(Cl)c(C#N)c2c1CCCC2	-4.68%
O=C(NCC(=O)N1CCCC(C(F)(F)F)C1)c1ccccc1F (stereo unspecified)	3.2%
COc1ccc(C2OC(CCc3ccccc3)Cc3[nH]c(=S)[nH]c(=O)c32)cc1 (stereo unspecified)	-4.14%
CC(C)Cn1c(SCC(=O)Nc2ccc(Cl)cc2F)nc(O)cc1=O	3.57%
CC1(C(=O)NS(=O)(=O)Cc2cccc(Cl)c2)CCN1C(=O)Cc1ccccc1 (stereo unspecified)	1.29%
CCOc1ccc(-n2c(O)c(/C=N/Nc3nc(C)cc(C)n3)c3ccccc3c2=O)cc1	3.69%
COC(=O)[C@]12CCCCC=C1N(CCC1=CCCCC1)C(=O)[C@H](CC(=O)NCC1CCCCC1)C2	7.3%
COc1ccc(C2=NN(C(C)=O)C(c3ccccc3)C2)cc1 (stereo unspecified)	-5.07%
CCCc1nc2c3ccccc3ccn2c1Cc1ccccc1C(F)(F)F	-0.571%
O=C(c1ccc(Cl)s1)N(Cc1nnc(-c2ccccc2Cl)o1)C1CC1	3.41%
O=C(N/N=C/c1cc2c(cc1Br)OCO2)C1COc2ccccc2O1 (stereo unspecified)	0.44%

Compound	max response
COc1cccc(CNC(=O)CN2C(=O)NC(Cc3ccccc3)(c3ccccc3)C2=O)c1 (stereo unspecified)	-83.2% (active)
O=C(O)c1ccc2c(=O)n3c(nc2c1)/C(=C/c1ccc(Cl)c([N+](=O)[O-])c1)CC3	-16.4%
O=C(CSc1nnc(SCc2ccc(F)cc2)s1)Nc1ccc(C(=O)O)cc1	-51.9% (active)
NC(Cc1ccccc1)c1csc(Nc2cc(Oc3ccccc3)ncn2)n1 (stereo unspecified)	1.15%
CC(C)C[C@H]1CN([C@@H](Cc2ccccc2)CN2CCC[C@@H]2CN2C(=O)C(=O)NC[C@@H]2Cc2ccc(O)cc2)C(=O)C(=O)N1CCc1ccccc1	-1.65%
CCOCCC(=O)Nc1ccc2c(c1)c(=O)n(C)n2-c1ccc2ccccc2c1	0.749%
COc1cccc2sc(NNC(=O)c3nc4ccccc4s3)nc12	-61.5% (active)
O=C(Nc1ccc2c(c1)OCCO2)C1c2ccccc2OCC(=O)N1Cc1ccccn1 (stereo unspecified)	6.39%
O=C1/C(=C/c2ccc(F)cc2)SC(=S)N1CCCC(=O)N1CCCCC1CCO (stereo unspecified)	0.801%
Cc1[nH]c2ccccc2c1C(=O)c1cc([C@H](NC(=O)OC(C)(C)C)C(C)C)sc1N	2.87%
Oc1[nH]c2ccc(Br)cc2c1N=Nc1nn[nH]n1	-58.4% (active)
O=C(Cc1ccc([N+](=O)[O-])cc1)N/N=C/c1ccco1	-5.81%
CCOc1ccc(-n2c(O)c(/C=N/c3ccnn3Cc3ccncc3)c3ccccc3c2=O)cc1	1.64%
O[C@H]1C[C@H](c2ccc(Cl)cc2)N(Cc2cccs2)C[C@@H]1n1cc(C2CC2)nn1	16.1%
CN(C(=O)c1ccccn1)c1nnc(-c2ccccn2)s1	3.64%
CCCOc1ccc(Cn2c(O)cc(=O)[nH]c2=O)cc1	-26.6%
O=C(CSc1nc2c(cnn2-c2ccc(F)cc2)c(=O)[nH]1)N1CCCCCC1	-3.16%
N#Cc1c(-c2ccc(Cl)cc2)c2c([nH]c1=S)CCCC2	-61.4% (active)
CN1OC[C@@H]2CN(S(=O)(=O)c3cccc(C(F)(F)F)c3)[C@H](c3ccc(-c4cc5ccccc5o4)cc3)C[C@@H]21	4.81%
CC(=O)N(C1=C(Cl)C(=O)c2ccccc2C1=O)c1ccc(C(=O)O)cc1	-81.9% (active)
O=C(/C=C/c1ccc(F)cc1)NCCNC(=O)/C=C/c1ccc(F)cc1	3.31%
CC(Sc1ccc(S(=O)(=O)N2CCN(C)CC2)cn1)C(=O)NC1CCCC(C)C1C (stereo unspecified)	0.777%

Compound	max response
Cn1c(Nc2ccc(F)cc2)nc2cc(-c3ccsc3)sc2c1=O	-0.288%
Fc1cccc(Cc2c(-c3cccc(Cl)c3)nc3ccc(Br)cn23)c1	-13.9%
CCc1nc2ccc(C(=O)N(C)CCN(C)C)cn2c1N(CC)CCOC	2.65%
CCCCCn1nnnc1C1c2ccccc2C(=O)N1Cc1ccco1 (stereo unspecified)	-0.242%
CCc1nc2c(OCc3ccc(F)c(F)c3)cccn2c1N(C)C(=O)c1ccco1	-3.84%
O=C(N/N=C\c1cc(Br)c(Br)o1)C1COc2ccccc2O1 (stereo unspecified)	1.1%
O=C(Cc1cccs1)N(CC1CCCO1)C1(C(=O)NC2CCCCC2)CCCCC1 (stereo unspecified)	-55.8% (active)
CCCCC(=O)NNC(=S)NC(=O)C(c1ccccc1)c1ccccc1	-62.6% (active)
CCOP(=O)(OCC)C(Cc1ccccc1)N=C(c1ccccc1)c1ccccc1 (stereo unspecified)	10.7%
O=C(Nc1ccc(Cl)cc1)C1Cc2c(-c3ccc4c(c3)OCO4)ccnc2O1 (stereo unspecified)	-13.4%
Cc1ccc(-c2c(C)n([O-])c3c([n+]2=O)CCC3)cc1	0.293%
O=C(Nc1ccc(Cl)c(C(F)(F)F)c1)C1Cc2c(-c3ccccc3Oc3ccccc3)ccnc2O1 (stereo unspecified)	6.93%
CCC(=O)N1CCC(C)(C(=O)Nc2cc(OC)c(OC)c(OC)c2)C1 (stereo unspecified)	10.8%
COc1ccc(/C=C(/CC(=O)Nc2ccc(C)cc2)c2nc3ccccc3s2)cc1	-7.45%
COc1ccc(OC)c(C(O)c2ncc(-c3cccc(C(F)(F)F)c3)[nH]2)c1 (stereo unspecified)	-2.56%
O=C(c1ncn2c1c(=O)[nH]c1ccccc12)N1CCc2ccccc2C1	-1.33%
CCc1nnc(NS(=O)(=O)c2ccc(NC(=S)NC(=O)/C=C/c3cccs3)cc2)s1	-51.8% (active)
CC1=NN(c2ccc(Cl)c(C(=O)O)c2)C(=O)/C1=C/c1ccc(-c2ccccc2[N+](=O)[O-])o1	-9.29%
COc1ccc(-c2cc3c(c4c2ccn4C)C2CCC3C2)cn1 (stereo unspecified)	19.1%
Nc1nnc(SCC(=O)Nc2ccc3nc(SCC(=O)Nc4ccccc4)sc3c2)s1	-22.9%
